Activity calls are given as the source filed them. Unless noted, the rule behind the calls is not given here.
Columns and labels:
[1] = test system: Wnt5a (protein binding on small-molecule microarray); test: Wnt5a binders on small-molecule microarray, primary screen, biophysical, 635/667 nm fluorescence (AID 1142); settings: 635 nm fluorescence, higher = more signal;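 note: fluorescence read at 667 nm with signal to noise per printed feature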
[2] = cell viability in Huh7 cells, primary screen, cytotoxicity control for HCV replication inhibitor project, CellTiter-Glo luminescence, basal, 48 h (AID 1143); settings: Huh7 HCV replicon, higher = more signal, called active from +8 up or from −8 down;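 note: Huh7 hepatoma cells carrying a hepatitis C replication reporter with no stimulus; test concentration not given here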
[3] = P. aeruginosa biofilm formation inhibitors, primary screen, PAO1 strain, BacTiter-Glo luminescence, LB-PBS (AID 1144); settings: 12 h, higher = more signal
[4] = CREB reporter modulators without forskolin, primary screen, cell-based, PC12, CRE-LacZ reporter, unstimulated (AID 1145); settings: no forskolin, luminescence, 4.5 h, higher = more signal, called active from +8 up or from −8 down
[5] = CREB reporter modulators under forskolin, primary screen, cell-based, PC12, CRE-LacZ reporter, forskolin-stimulated (AID 1146); settings: luminescence, 4.5 h, higher = more signal, called active from +8 up or from −8 down;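 note: PC12 cells with 6xCRE LacZ reporter stimulated by forskolin 10 µM; beta-galactosidase reporter signal reflecting CREB driven transcription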
[6] = molecular target: Streptavidin (Streptomyces avidinii) (UniProt P22629); test: streptavidin binders on small-molecule microarray, primary screen, artefact control for SMM compound annotation, biophysical, 635/667 nm fluorescence (AID 1147); settings: streptavidin binding, higher = more signal;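 note: signal reflects streptavidin binding to arrayed compounds as a control protein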
[7] = small-molecule binders of probe aInhba, primary screen, biochemical, small-molecule microarray, 635/667 nm fluorescence (AID 1148); settings: higher = more signal;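 note: score merges 667nm spot fluorescence with signal-to-noise for antibody binding to printed compounds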
[8] = molecular target: Torsin-1A (Homo sapiens) (UniProt O14656); test: torsin A binders from cell lysate, primary screen, small-molecule microarray, wild-type, 635/667 nm (AID 1149); settings: COS7 hTOR1A-WT lysate, 635 nm fluorescence, higher = more signal
[9] = molecular target: Torsin-1A (Homo sapiens) (UniProt O14656); test: small-molecule binders of mutant TOR1A in lysate, primary screen, cell lysate, small-molecule microarray, COS7 lysate, 635/667 nm fluorescence (AID 1150); settings: COS7 hTOR1A mutant lysate, 635 nm fluorescence, higher = more signal;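 note: score pools 667 nm emission and signal to noise measuring lysate protein binding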
[10] = test system: Sonic hedgehog protein (Shh); test: small-molecule binders of Shh protein, primary screen, biochemical, small-molecule microarray, 635/667 nm fluorescence (AID 1151); settings: small-molecule microarray binding, 635 nm fluorescence; higher = more signal;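 note: Shh protein binding to compounds spotted on small-molecule microarray slides; score combines spot fluorescence intensity with signal-to-noise across triplicate slides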
[11] = E. coli DRC41 culture turbidity changes, primary screen, E. coli filamentation inducer project, strain DRC41, OD650, 48 h (AID 1152);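 note: E. coli MC1000 strain DRC41 lacking acrAB efflux pump and sulA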; settings: E. coli DRC41 (acrAB sulA), higher = more signal, called active from +8 up or from −8 down
[12] = small-molecule binders of probe aLefty1, primary screen, biochemical, small-molecule microarray, 635/667 nm fluorescence (AID 1153); settings: higher = more signal;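 note: score merges spot fluorescence with signal-to-noise ratio from the scanned slide images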
[13] = PSAC antagonists in infected red cells, primary screen, cell-based, P. falciparum Indochina, OD700, 1 h (AID 1154); settings: P. falciparum Indochina infected RBC osmotic lysis, higher = more signal, called active from +8 up or from −8 down
[14] = PSAC antagonists in infected red cells, primary screen, cell-based, P. falciparum Indochina, OD700, 2 h (AID 1155);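 note: lysis reports solute entry through the parasite surface anion channel PSAC; channel blockers reduce lysis of infected cells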; settings: P. falciparum Indochina infected erythrocytes, osmotic lysis OD700; higher = more signal, called active from +8 up or from −8 down
[15] = osmotic lysis modulators in infected erythrocytes, primary screen, PSAC antagonist project, cell-based, P. falciparum Indochina, OD700, 3 h (AID 1156); settings: higher = more signal, called active from +8 up or from −8 down
[16] = PSAC antagonists in infected red cells, primary screen, cell-based, P. falciparum Indochina, OD700, 18 h (AID 1157); settings: P. falciparum Indochina infected erythrocytes, osmotic lysis OD700, 18 h; higher = more signal, called active from +8 up or from −8 down
[17] = modulators of S6 phosphorylation in cells, primary screen, cell-based, A549, cytoblot, luminescence, serum-stimulated (AID 1158); settings: A549 phospho-S6 cytoblot, 5 h, higher = more signal;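 note: serum-stimulated A549 lung adenocarcinoma cells; signal is phosphorylated S6 detected by cytoblot immunostaining with HRP secondary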
[18] = molecular target: NADPH oxidase 2 (Homo sapiens) (UniProt P04839); test: NOX2-dependent H2O2 signal modulators, primary screen, NOX inhibitor project, cell-based, HEK293-NOX2, PMA-stimulated, Amplex Red fluorescence (AID 1159); settings: 45 min, higher = more signal, called active from +8 up or from −8 down; note: test concentration not given here
[19] = molecular target: NADPH oxidase 4 (Homo sapiens) (UniProt Q9NPH5); test: NOX4-dependent H2O2 signal modulators, primary screen, NOX inhibitor project, cell-based, HEK293-NOX4, tetracycline-induced, Amplex Red fluorescence (AID 1160); settings: 45 min, higher = more signal, called active from +8 up or from −8 down
[20] = molecular target: NADPH oxidase 5 (Homo sapiens) (UniProt Q96PH1); test: NOX5-dependent H2O2 signal modulators, primary screen, NOX inhibitor project, cell-based, HEK293-NOX5, Amplex Red fluorescence (AID 1161); settings: HEK293-NOX5, ionomycin, 45 min, higher = more signal
Sequence of NADPH oxidase 5 (Homo sapiens) (Q96PH1 whole entry, looked up): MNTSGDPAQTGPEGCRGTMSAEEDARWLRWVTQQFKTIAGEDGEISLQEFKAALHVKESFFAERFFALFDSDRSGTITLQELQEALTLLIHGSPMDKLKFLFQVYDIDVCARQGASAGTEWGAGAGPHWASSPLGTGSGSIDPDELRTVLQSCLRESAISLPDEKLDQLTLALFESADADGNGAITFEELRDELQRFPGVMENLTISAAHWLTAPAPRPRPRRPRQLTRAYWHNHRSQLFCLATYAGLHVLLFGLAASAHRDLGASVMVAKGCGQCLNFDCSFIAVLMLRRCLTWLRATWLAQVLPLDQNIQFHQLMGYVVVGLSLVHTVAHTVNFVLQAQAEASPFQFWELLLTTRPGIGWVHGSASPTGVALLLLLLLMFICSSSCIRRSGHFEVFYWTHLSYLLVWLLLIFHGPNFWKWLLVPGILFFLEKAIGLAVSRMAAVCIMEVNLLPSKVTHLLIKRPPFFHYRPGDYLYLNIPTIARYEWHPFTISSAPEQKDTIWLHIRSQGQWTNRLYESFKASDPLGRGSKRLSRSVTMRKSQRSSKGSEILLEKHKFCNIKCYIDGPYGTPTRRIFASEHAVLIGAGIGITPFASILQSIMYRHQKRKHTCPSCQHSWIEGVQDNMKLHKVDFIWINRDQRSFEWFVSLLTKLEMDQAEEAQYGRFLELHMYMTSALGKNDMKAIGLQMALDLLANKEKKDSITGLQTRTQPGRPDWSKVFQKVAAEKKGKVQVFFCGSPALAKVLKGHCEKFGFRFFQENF

Sequence of Torsin-1A (Homo sapiens) (O14656 whole entry, looked up): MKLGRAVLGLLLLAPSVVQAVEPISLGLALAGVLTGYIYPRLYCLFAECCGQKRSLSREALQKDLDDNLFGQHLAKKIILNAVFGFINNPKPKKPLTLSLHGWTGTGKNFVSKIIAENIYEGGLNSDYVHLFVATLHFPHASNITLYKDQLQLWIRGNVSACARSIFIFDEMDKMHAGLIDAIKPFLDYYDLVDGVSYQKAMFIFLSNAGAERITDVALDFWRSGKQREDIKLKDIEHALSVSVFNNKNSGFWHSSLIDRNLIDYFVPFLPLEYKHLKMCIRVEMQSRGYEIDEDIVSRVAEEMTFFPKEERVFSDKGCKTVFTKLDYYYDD
Sequence of NADPH oxidase 4 (Homo sapiens) (Q9NPH5 whole entry, looked up): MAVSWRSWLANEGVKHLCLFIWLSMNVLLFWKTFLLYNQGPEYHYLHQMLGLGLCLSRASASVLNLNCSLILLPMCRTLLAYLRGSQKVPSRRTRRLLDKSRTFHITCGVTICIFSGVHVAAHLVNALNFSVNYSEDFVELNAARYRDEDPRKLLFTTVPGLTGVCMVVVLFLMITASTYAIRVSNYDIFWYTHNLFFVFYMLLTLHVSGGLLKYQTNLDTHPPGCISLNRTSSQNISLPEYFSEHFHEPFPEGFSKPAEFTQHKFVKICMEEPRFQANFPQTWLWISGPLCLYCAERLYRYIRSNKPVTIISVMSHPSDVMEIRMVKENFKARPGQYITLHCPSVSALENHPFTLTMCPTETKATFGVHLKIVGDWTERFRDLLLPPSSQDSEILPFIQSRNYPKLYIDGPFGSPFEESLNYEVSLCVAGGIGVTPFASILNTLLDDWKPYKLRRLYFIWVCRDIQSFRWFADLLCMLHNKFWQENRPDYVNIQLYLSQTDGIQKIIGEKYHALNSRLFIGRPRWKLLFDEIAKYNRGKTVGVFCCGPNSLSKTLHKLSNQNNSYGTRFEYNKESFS
Sequence of Streptavidin (Streptomyces avidinii) (P22629 whole entry, looked up): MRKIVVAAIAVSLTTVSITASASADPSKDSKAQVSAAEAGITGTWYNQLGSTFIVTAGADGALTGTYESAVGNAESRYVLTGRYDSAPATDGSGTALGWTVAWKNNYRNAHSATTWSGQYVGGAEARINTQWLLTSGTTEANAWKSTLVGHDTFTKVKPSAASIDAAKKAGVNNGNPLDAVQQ
Sequence of NADPH oxidase 2 (Homo sapiens) (P04839 whole entry, looked up): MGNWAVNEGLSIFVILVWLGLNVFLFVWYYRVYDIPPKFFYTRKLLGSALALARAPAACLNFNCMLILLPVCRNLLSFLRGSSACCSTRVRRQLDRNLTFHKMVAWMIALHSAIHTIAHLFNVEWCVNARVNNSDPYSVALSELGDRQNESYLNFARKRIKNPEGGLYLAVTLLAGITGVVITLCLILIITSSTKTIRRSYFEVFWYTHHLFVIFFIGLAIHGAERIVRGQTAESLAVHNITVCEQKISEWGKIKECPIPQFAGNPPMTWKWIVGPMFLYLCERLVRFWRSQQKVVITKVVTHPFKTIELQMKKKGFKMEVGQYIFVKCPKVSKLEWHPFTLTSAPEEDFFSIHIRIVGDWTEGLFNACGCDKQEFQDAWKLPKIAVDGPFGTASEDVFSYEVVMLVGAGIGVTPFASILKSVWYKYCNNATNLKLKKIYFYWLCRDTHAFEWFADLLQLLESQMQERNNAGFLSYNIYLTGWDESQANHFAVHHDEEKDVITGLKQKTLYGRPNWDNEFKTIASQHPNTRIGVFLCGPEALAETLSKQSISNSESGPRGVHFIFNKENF

In the case of `COc1cccc(C)c1NC(=O)O[C@H]1[C@H](OC(=O)Nc2ccccc2)[C@H](OC(=O)Nc2ccccc2)[C@@H](OC)O[C@@H]1CO`, the composite z-score [1] is reported as 0.0166, the z-score [2] is reported as -5.44 (inactive) and the z-score [3] is reported as 0.365 (inactive). For the same molecule, the z-score [4] was 0.904 (inactive), the z-score [5] was -1.49 (inactive) and the composite z-score [6] was 1.69. The composite z-score [7] was 0.0301, the composite z-score [8] was 0.513 and the composite z-score [9] was 1.05. For the same molecule, the composite z-score [10] was 0.349, the z-score [11] was -1.05 (inactive) and the composite z-score [12] was 0.211. The z-score [13] was 7.38 (inactive), the z-score [14] was 1.34 (inactive) and the z-score [15] was -0.446 (inactive). For the same molecule, the z-score [16] was 0.89 (inactive), the z-score [17] was -0.26 and the z-score [18] was 0.0936 (inactive). The z-score [19] was -0.91 (inactive) and the z-score [20] was -0.89.
With `CCCCCCCCCCC(O)C1C=CC2C(=O)NC(=O)C2N1Nc1ccccn1` (stereo not given) the composite z-score [1] was -0.41, the z-score [2] was -3.4 (inactive) and the z-score [3] was -1.27 (inactive). For the same molecule, the z-score [4] was 3.3 (inactive), the z-score [5] was 0.383 (inactive) and the composite z-score [6] was 0.606. For the same molecule, the composite z-score [7] was -0.0087, the composite z-score [8] was -1.17 and the composite z-score [9] was -0.213. For the same molecule, the composite z-score [10] was -0.478, the z-score [11] was -8.86 (active) and the composite z-score [12] was 0.0312. The z-score [13] was 19.9 (active), the z-score [14] was 6.41 (inactive) and the z-score [15] was -0.0795 (inactive). For the same molecule, the z-score [16] was 2.71 (inactive), the z-score [17] was -1.18 and the z-score [18] was -2.33 (inactive). The z-score [19] was -5.71 (inactive) and the z-score [20] was -0.309.
With `C[C@H]1ON(c2ccccc2)[C@@H](c2ccccc2)[C@@H]1C(=O)N1C(=O)OC[C@@H]1c1ccccc1` the composite z-score [1] was -0.0367, the z-score [2] was -0.133 (inactive) and the z-score [3] was 0.0377 (inactive). For the same molecule, the z-score [4] was -0.323 (inactive), the z-score [5] was -0.251 (inactive) and the composite z-score [6] was 0.116. For the same molecule, the composite z-score [7] was -0.0403, the composite z-score [8] was 0.151 and the composite z-score [9] was 0.201. For the same molecule, the composite z-score [10] was 0.657, the z-score [11] was 0.319 (inactive) and the composite z-score [12] was -0.0141. For the same molecule, the z-score [13] was 1.66 (inactive), the z-score [14] was 0.895 (inactive) and the z-score [15] was -0.372 (inactive). The z-score [16] was 0.28 (inactive), the z-score [17] was 0.238 and the z-score [18] was 0.198 (inactive). For the same molecule, the z-score [19] was -0.28 (inactive) and the z-score [20] was -0.654.
With `CCCc1cc2c(n1Cc1ccc(OC)cc1)C(C)C1CN(C(=O)c3ccccc3)C(C)(C(=O)OC)C21` (stereo not given) the composite z-score [1] was 0.562, the z-score [2] was -3.08 (inactive) and the z-score [3] was 0.393 (inactive). For the same molecule, the z-score [4] was 0.207 (inactive), the z-score [5] was 1.52 (inactive) and the composite z-score [6] was 1.95. The composite z-score [7] was 0.297, the composite z-score [8] was 0.0326 and the composite z-score [9] was 0.773. For the same molecule, the composite z-score [10] was 0.0704, the z-score [11] was -2.02 (inactive) and the composite z-score [12] was 1.1. The z-score [13] was 3.99 (inactive), the z-score [14] was 0.713 (inactive) and the z-score [15] was 1.27 (inactive). For the same molecule, the z-score [16] was 0.25 (inactive), the z-score [17] was -0.57 and the z-score [18] was -1.55 (inactive). For the same molecule, the z-score [19] was -3.23 (inactive) and the z-score [20] was -3.28.
For `COC(=O)[C@@]1(Cc2ccc(F)cc2)[C@H]2c3cc(C(=O)N(C)C)n(Cc4ccc(C)c(F)c4F)c3C[C@H]2CN1C(=O)c1ccccc1`, the composite z-score [1] was 0.152, the z-score [2] was -1.47 (inactive) and the z-score [3] was 0.563 (inactive). The z-score [4] was 0.0041 (inactive), the z-score [5] was 0.204 (inactive) and the composite z-score [6] was 0.993. It also gave a composite z-score [7] of 0.651, a composite z-score [8] of 0.123 and a composite z-score [9] of 0.432. For the same molecule, the composite z-score [10] was -0.553, the z-score [11] was -0.165 (inactive) and the composite z-score [12] was 0.159. For the same molecule, the z-score [13] was 5.08 (inactive), the z-score [14] was 1.21 (inactive) and the z-score [15] was 0.306 (inactive). For the same molecule, the z-score [16] was 0.813 (inactive), the z-score [17] was 0.101 and the z-score [18] was 0.561 (inactive). The z-score [19] was -0.0461 (inactive) and the z-score [20] was 0.169.
With `CC1CC/C=C\[C@H]2OC34C=CCN(c5ccc(Cl)cc5)C(=O)[C@H]3N(C(CO)C(C)C)C(=O)[C@]4(C)C2C(=O)O1` (stereo not given in full) the composite z-score [1] was -0.293, the z-score [2] was 0.24 (inactive) and the z-score [3] was 0.971 (inactive). For the same molecule, the z-score [4] was 0.199 (inactive), the z-score [5] was -0.27 (inactive) and the composite z-score [6] was -1.17. It also gave a composite z-score [7] of -0.128, a composite z-score [8] of 1.3 and a composite z-score [9] of 1.45. For the same molecule, the composite z-score [10] was 0.14, the z-score [11] was -0.397 (inactive) and the composite z-score [12] was 0.188. For the same molecule, the z-score [13] was 2.3 (inactive), the z-score [14] was 0.798 (inactive) and the z-score [15] was 0.647 (inactive). The z-score [16] was 0.647 (inactive), the z-score [17] was -0.631 and the z-score [18] was 1.86 (inactive). For the same molecule, the z-score [19] was -0.264 (inactive) and the z-score [20] was 2.39.
For `Cc1cc(C)c(C(O)C2C=CC3C(=O)N(c4ccccc4)C(=O)C3N2Nc2ccccc2)c(C)c1` (stereo not given), the composite z-score [1] was 0.345, the z-score [2] was 0.326 (inactive) and the z-score [3] was -1.38 (inactive). The z-score [4] was -0.329 (inactive), the z-score [5] was 0.501 (inactive) and the composite z-score [6] was 1.55. For the same molecule, the composite z-score [7] was 0.117, the composite z-score [8] was 0.133 and the composite z-score [9] was 0.329. The composite z-score [10] was 0.234, the z-score [11] was -0.687 (inactive) and the composite z-score [12] was 0.157. The z-score [13] was 1.72 (inactive), the z-score [14] was 1.23 (inactive) and the z-score [15] was 0.244 (inactive). The z-score [16] was 1.44 (inactive), the z-score [17] was -0.824 and the z-score [18] was -1.56 (inactive). For the same molecule, the z-score [19] was -3.06 (inactive) and the z-score [20] was -3.17.
In the case of `CC(C)c1ccc(NN2C(C(O)c3ccccn3)C=CC3C(=O)N(c4ccccc4)C(=O)C32)cc1` (stereo not given), the composite z-score [1] is reported as 1.01, the z-score [2] is reported as 0.0489 (inactive) and the z-score [3] is reported as -0.997 (inactive). The z-score [4] was 0.0501 (inactive), the z-score [5] was 0.792 (inactive) and the composite z-score [6] was 0.608. For the same molecule, the composite z-score [7] was 0.46, the composite z-score [8] was 1.55 and the composite z-score [9] was 2.09. The composite z-score [10] was 1.98, the z-score [11] was -0.701 (inactive) and the composite z-score [12] was 0.595. The z-score [13] was 7.66 (inactive), the z-score [14] was 1.4 (inactive) and the z-score [15] was 2.42 (inactive). The z-score [16] was 1.64 (inactive), the z-score [17] was -0.336 and the z-score [18] was -1.2 (inactive). For the same molecule, the z-score [19] was -3.57 (inactive) and the z-score [20] was -3.05.
